The source of these data is ChEMBL document CHEMBL3988442, “University of Dundee, Small-Polar-MMV Screening Library” (2021).

For some assays here: Results with a measured potency or affinity are listed apart.

Design in all cases: scale not given: direction of the effect not stated beside the values
For assay [1], the target named is Protein translocase subunit SecA (Escherichia coli (strain K12)) (UniProt P10408). Kind of assay: Assay to Identify E. coli SecA ATPase Inhibitors. The settings on record: 30 µM. The assay is classed as functional.
In assay [2] the target is T1, Ubiquitin-activating enzyme e1, putative (Leishmania donovani (strain BPK282A1)) (UniProt E9BSI1).
T1 sequence (whole entry): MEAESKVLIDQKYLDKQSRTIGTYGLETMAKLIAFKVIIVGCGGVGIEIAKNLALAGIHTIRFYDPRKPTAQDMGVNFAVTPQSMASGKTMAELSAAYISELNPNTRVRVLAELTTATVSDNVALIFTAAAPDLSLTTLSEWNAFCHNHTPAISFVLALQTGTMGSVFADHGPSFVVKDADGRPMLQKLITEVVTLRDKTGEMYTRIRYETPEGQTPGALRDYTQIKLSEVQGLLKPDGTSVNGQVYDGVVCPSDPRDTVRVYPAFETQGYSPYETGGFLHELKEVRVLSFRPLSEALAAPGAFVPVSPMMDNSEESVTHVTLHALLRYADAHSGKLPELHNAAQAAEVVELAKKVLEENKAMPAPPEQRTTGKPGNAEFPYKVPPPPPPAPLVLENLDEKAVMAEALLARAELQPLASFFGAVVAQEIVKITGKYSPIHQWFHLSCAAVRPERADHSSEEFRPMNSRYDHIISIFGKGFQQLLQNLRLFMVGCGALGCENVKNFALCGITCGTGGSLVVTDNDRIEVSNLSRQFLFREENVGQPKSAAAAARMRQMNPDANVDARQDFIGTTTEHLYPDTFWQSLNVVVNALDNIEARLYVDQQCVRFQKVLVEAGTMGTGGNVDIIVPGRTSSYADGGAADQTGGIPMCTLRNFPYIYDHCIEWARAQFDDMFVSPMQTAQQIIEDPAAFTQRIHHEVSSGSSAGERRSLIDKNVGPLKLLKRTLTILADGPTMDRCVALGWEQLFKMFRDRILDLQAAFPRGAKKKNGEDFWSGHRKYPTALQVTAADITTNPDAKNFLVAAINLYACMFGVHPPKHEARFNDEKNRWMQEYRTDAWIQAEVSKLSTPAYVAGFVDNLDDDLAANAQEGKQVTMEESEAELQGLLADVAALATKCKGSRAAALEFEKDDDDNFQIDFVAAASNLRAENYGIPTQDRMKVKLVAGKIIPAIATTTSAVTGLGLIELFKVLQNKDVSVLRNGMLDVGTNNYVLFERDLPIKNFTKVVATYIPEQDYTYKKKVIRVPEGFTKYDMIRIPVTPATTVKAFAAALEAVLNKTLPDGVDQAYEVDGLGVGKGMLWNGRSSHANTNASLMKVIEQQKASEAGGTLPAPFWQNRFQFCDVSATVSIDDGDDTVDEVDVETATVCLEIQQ
Kind of assay: Leishmania donovani Ubiquitin Activating Enzyme (LdE1). In kind it is functional. The settings on record: 30 µM.

In assay [3] the target is AMP-activated protein kinase, AMPK (Homo sapiens) (UniProt P54646+O43741+P54619+Q9UGJ0+Q9Y478+Q13131+Q9UGI9). The assay is described as follows: AMP-dependent Kinase enzyme assay. An in vitro enzyme assay that detects ADP turnover that is directly proportional to AMPK activity. This uses naive AMPK that is activated during the assay with MK-8722. The settings on record: 30 µM. In kind it is functional.

The target of assay [4] is Sialic acid-binding Ig-like lectin 9 (Homo sapiens) (UniProt Q9Y336). Kind of assay: Hs-Siglec9 ALPHAscreen SOP 20170721. The following applies: 10 µM. (Alpha assays give light when donor and acceptor beads are brought close together.)
For a further assay, the system named is Trypanosoma cruzi. The assay is described as follows: Trypanosoma cruzi phosphomannomutase and mannose-1-phosphate guanylyltransferase assay. In kind it is functional. The following applies: 10 µM.
Assay [5] has as its target T2, Arginase-2, mitochondrial (Homo sapiens) (UniProt P78540).
T2 sequence (whole entry): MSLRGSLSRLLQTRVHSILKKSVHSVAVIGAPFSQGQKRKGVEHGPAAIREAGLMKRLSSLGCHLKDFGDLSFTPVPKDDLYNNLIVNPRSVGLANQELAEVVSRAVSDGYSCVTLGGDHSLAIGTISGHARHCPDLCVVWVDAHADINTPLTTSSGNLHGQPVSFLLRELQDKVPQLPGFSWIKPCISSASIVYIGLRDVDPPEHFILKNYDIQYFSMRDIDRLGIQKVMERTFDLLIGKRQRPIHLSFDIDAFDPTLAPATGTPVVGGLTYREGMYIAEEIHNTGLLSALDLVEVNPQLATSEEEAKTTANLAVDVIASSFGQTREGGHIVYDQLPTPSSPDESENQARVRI
The assay is described as follows: in vitro enzyme assay to detect the production of urea directly proportional to the activity of Arginase II. Further: in the data most compounds retested in dose-response had high values. The assay is classed as functional. The settings on record: 33.3 µM.

For assay [6], the target named is T3, Proteasome subunit beta (Trypanosoma cruzi) (UniProt O96673).
T3 sequence (whole entry): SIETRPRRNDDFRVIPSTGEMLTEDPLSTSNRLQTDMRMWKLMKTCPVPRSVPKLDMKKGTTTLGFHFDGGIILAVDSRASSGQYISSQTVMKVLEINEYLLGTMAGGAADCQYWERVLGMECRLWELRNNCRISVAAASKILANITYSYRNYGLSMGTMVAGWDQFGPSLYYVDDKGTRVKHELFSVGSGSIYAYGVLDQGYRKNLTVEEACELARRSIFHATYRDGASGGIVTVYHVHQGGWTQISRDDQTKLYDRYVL
Kind of assay: Trypanosoma cruzi proteasome chymotrypsin-like activity (TcProtChymo) assay. Further: in the data most compounds retested in dose-response had high values. The assay is classed as functional. The settings on record: 9.37 µM.

For the next assay, the species on record is Homo sapiens. The assay is described as follows: To identify inhibition of the IFN signalling (Jak-Stat) pathway via expression of an eGFP reporter gene under the control of an IFN-stimulated response element (ISRE) containing MxA promoter. In kind it is functional. The following applies: 30 µM.
Assay [7] has as its target T4, Tyrosyl-tRNA synthetase, putative (Trypanosoma cruzi (strain CL Brener)) (UniProt Q4DSP6).
T4 sequence (whole entry): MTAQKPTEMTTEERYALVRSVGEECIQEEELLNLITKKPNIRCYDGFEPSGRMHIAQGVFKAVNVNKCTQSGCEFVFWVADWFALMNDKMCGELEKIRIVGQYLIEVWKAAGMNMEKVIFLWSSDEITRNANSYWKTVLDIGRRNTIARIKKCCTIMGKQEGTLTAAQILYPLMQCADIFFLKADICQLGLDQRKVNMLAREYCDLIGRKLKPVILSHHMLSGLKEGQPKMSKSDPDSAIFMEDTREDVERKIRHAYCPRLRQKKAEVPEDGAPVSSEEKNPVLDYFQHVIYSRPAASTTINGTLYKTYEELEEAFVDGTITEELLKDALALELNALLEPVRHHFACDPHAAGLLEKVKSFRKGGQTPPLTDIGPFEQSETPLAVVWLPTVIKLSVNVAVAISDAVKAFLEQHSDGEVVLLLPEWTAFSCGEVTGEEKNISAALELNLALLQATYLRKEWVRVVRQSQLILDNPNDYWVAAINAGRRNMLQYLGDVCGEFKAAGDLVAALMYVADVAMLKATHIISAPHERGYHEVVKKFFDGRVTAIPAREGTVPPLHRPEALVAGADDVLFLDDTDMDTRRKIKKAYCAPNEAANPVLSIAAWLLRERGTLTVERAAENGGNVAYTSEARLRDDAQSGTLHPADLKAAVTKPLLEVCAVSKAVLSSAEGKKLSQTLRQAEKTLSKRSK
The assay is described as follows: Trypanosoma cruzi tyrosyl tRNA synthetase (TcYRS) _High Tyrosine SOP. Further: in the data most compounds retested in dose-response had high values. In kind it is functional. The following applies: 30 µM.

Assay [8] deals with T4, Tyrosyl-tRNA synthetase, putative (Trypanosoma cruzi (strain CL Brener)). Kind of assay: Trypanosoma cruzi tyrosyl tRNA synthetase (TcYRS) SOP. The assay is classed as functional. The settings on record: 30 µM.
The target of assay [9] is Chromo domain-containing protein 1 (Saccharomyces cerevisiae (strain ATCC 204508 / S288c) (Baker's yeast)) (UniProt P32657). Kind of assay: ScCHD-1 Enzyme Inhibition Assay. Further: in the data most compounds retested in dose-response had high values. The settings on record: 30 µM. In kind it is functional.
Chromo domain-containing protein 1 (Saccharomyces cerevisiae (strain ATCC 204508 / S288c) (Baker's yeast)), sequence (P32657 whole entry, the tested form may be a part): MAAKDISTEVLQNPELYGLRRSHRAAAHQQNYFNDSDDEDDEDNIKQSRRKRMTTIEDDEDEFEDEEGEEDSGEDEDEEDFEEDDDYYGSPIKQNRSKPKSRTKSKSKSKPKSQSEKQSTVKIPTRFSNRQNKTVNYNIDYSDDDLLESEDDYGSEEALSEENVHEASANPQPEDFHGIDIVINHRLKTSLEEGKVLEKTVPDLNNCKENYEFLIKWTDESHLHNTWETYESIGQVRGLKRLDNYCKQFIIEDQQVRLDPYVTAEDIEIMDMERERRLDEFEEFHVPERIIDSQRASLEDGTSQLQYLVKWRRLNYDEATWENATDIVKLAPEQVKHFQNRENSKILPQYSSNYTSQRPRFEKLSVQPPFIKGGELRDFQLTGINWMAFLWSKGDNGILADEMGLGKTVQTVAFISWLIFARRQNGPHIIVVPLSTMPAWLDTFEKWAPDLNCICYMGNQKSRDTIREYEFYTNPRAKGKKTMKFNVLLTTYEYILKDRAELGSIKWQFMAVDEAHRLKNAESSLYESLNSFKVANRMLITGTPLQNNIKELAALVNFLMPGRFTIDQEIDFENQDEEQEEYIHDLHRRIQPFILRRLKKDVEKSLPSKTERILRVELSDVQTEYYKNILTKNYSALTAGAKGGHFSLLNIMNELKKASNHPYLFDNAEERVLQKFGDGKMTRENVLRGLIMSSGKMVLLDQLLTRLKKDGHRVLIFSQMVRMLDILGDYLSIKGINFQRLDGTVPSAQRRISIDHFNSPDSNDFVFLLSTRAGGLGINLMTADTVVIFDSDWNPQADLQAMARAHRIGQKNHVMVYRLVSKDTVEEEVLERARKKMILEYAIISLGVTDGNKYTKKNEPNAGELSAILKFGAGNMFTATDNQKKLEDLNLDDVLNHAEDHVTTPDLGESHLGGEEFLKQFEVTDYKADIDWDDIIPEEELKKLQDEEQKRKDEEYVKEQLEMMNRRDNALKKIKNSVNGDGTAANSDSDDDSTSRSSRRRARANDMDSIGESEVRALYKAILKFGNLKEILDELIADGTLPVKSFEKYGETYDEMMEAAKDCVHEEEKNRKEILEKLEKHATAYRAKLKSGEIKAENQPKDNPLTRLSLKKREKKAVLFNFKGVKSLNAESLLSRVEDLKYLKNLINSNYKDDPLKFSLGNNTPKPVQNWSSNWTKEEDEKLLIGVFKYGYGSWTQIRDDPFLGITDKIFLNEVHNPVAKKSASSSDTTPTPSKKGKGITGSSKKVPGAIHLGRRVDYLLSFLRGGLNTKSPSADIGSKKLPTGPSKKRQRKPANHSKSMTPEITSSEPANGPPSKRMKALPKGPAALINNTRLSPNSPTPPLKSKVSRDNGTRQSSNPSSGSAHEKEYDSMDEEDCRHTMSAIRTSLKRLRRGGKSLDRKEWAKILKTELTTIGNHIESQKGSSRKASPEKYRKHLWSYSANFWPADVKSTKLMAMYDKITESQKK

Sialic acid-binding Ig-like lectin 9 (Homo sapiens), sequence (Q9Y336 whole entry): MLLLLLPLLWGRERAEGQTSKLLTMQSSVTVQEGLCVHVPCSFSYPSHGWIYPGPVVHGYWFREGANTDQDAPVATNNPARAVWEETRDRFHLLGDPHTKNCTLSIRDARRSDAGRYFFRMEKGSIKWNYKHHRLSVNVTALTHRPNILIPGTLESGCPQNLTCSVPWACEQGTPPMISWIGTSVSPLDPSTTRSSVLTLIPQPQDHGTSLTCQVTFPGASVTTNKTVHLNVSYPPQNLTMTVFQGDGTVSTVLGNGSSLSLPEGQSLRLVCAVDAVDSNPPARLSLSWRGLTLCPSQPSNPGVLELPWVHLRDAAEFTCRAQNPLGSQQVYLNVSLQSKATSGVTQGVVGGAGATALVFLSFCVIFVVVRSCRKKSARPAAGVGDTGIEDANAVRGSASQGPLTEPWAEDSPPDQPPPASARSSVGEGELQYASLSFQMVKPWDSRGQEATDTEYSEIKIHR
Protein translocase subunit SecA (Escherichia coli (strain K12)), sequence (P10408 whole entry): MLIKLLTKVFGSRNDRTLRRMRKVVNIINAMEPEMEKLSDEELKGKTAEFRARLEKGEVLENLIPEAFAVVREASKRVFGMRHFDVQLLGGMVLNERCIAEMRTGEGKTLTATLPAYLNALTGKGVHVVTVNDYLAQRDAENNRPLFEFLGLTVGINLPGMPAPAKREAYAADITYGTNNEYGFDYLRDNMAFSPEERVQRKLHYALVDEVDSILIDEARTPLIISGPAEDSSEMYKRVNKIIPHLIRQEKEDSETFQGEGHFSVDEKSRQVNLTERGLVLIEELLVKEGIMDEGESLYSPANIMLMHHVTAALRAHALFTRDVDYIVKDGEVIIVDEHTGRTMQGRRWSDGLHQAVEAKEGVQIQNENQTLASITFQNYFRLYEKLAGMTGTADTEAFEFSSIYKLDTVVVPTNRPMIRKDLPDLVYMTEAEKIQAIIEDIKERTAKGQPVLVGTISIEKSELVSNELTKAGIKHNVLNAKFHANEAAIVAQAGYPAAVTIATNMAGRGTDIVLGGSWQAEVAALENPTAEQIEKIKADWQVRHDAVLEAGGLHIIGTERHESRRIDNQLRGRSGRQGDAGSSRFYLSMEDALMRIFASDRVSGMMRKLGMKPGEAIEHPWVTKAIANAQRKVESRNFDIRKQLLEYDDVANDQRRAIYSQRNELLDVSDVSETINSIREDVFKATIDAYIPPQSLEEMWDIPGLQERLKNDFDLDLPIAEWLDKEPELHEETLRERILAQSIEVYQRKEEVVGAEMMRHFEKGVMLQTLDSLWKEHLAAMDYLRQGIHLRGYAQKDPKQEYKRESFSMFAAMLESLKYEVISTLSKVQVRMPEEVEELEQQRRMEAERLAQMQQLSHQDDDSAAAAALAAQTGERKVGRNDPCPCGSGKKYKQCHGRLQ

Regarding `Cc1noc(C)c1CN1C[C@@H]2COC[C@H](C(=O)N3CCCCO3)[C@@H]2C1`, the Percent Effect in assay [1] is -5.77%; in [2], 8%; in assay [3] it was 8.79%; in assay [4], -0.115%; in the assay on Trypanosoma cruzi, -5.12%; in assay [5], -1.17%. Also, the Percent Effect in assay [6] was 7.31%; in the assay filed under Homo sapiens, 3.63%; in assay [7], 6.38%; in assay [8], 8.97%; in [9] it was -0.163%.

For `CN(Cc1cnn(C)c1)C(=O)NC1CCN(Cc2ccccn2)CC1`, the Percent Effect in assay [1] was -4.71%; in [2] it was 15.6%; in [3], 2.19%; in assay [4], -0.77%; in the assay with Trypanosoma cruzi, -8.99%; in assay [5], 0.356%. The Percent Effect in [6] is 4.22%; in the assay listed under Homo sapiens, 15.9%; in [7], 3.88%; in assay [8], 7.32%; in [9], -3.83%.

Consider `CCc1cc(C)c(C(=O)N2CCCC2CC(=O)c2cnn(C)c2)o1` (stereo not given), for which the Percent Effect in [1] was -1.93%; in assay [2], -1.27%; in assay [3], 169%; in assay [4], -0.655%; in the assay with Trypanosoma cruzi, -1.13%; in assay [5] it was -1.5%. The Percent Effect in assay [6] is 7.03%; in the assay filed under Homo sapiens, 7.3%; in [7], -1.04%; in assay [8] it was 0%; in assay [9], -4.62%.

On to `Cc1nn(C)c(N2CCOCC2)c1CNCc1ccnc(N(C)C)c1`, for which the Percent Effect in [1] is -1.81%; in assay [2], 10.4%; in assay [3], -5.9%; in assay [4], -0.165%; in the assay on Trypanosoma cruzi it was -2.64%; in assay [5], 0.21%. Besides, the Percent Effect in assay [6] is 10.6%; in the assay filed under Homo sapiens it was 25.3%; in assay [7] it was 3.81%; in assay [8], 14.1%; in [9] it was -2.85%.

With `COc1ccc(-n2ccc(C(=O)NCCN3CCCCC3C)n2)cc1` (stereo not given), the Percent Effect in assay [1] is -5.51%; in assay [2], -8.11%; in [3] it was -13.2%; in assay [4], 18.1%; in the assay on Trypanosoma cruzi, 4.62%; in [5] it was -6.01%. Moreover, the Percent Effect is 1.62% in assay [6]; -11.9% in the assay listed under Homo sapiens; 1.48% in [7]; 16.1% in assay [8]; -12.9% in assay [9].

`Cc1cc(=O)n(CC(=O)NCCC(C)C)c(-c2cccc(Cl)c2)n1`: the Percent Effect in assay [1] is -6.74%; in assay [2], 2.6%; in assay [3], 3.52%; in assay [4], 10.7%; in the assay on Trypanosoma cruzi, 2.85%; in assay [5] it was -9.65%. Besides, the Percent Effect in [6] stood at 6.49%; in the assay listed under Homo sapiens, 2.45%; in assay [7], 6.45%; in assay [8], 13.6%; in [9] it was 5.24%.

Turning to `O=C(NCCN1CCOCC1)NCc1ncc(-c2ccccc2)o1`, the Percent Effect in assay [1] is -2.93%; in assay [2], 2.67%; in [3], -6.01%; in [4] it was 8.92%; in the assay on Trypanosoma cruzi it was 7.3%; in assay [5], 0%. Moreover, the Percent Effect is 16.6% in [6]; 19.1% in the assay filed under Homo sapiens; 7.1% in assay [7]; 13.6% in [8]; -0.412% in assay [9].

As to `O=C(c1cnn2c1OCCC2)N1CCN(C/C=C/c2ccccc2)CC1`, the Percent Effect is -2.24% in assay [1]; 7.79% in [2]; 3.47% in assay [3]; 6.1% in assay [4]; -1.28% with Trypanosoma cruzi; -5.81% in assay [5]. Further, the Percent Effect in assay [6] is 8.88%; in the assay filed under Homo sapiens, 10.8%; in [7], 5.29%; in assay [8], 16.7%; in assay [9] it was -8.13%.

As to `Cc1ccc(NC(=O)c2n[nH]c(-n3cnnc3)n2)cc1C`, the Percent Effect is -5.16% in assay [1]; 9.33% in assay [2]; -5.75% in assay [3]; -2.63% in assay [4]; 4.32% in the assay on Trypanosoma cruzi; 21.6% in assay [5]. The Percent Effect in assay [6] is -10.7%; in the assay filed under Homo sapiens it was -2.17%; in [7] it was 8.47%; in [8] it was 10.3%; in assay [9], -18.6%.

Turning to `O=C(CN1CCC(N2CCNC2=O)CC1)NCC(F)(F)F`, the Percent Effect was -3.52% in assay [1]; 17.7% in assay [2]; -4.25% in [3]; 3.47% in [4]; -2.36% in the assay on Trypanosoma cruzi; 4.56% in assay [5]. In addition, the Percent Effect is 5% in assay [6]; 9.87% in the assay filed under Homo sapiens; 5.42% in [7]; 13.9% in [8]; -4.76% in assay [9].
